Compounds without any hit were thinned out: in the full panel of roughly 83,000, 20% have a hit.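 A percent growth of 40 corresponds to 60% growth inhibition; 0 means no net growth; -100 means all cells died. Active threshold: below 10.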 Values without a mark were called inactive. Active and inactive are the calls of the source.
Assays:
Assay in all cases: NCI-60 one-dose screen, 48 h (100 = growth as untreated, 0 = no growth, -100 = all killed)
Conditions in all cases: 10 µM unless noted
NCI-H23 lung = test system: NCI-H23 lung
NCI-H226 lung = test system: NCI-H226 lung
NCI-H322M lung = test system: NCI-H322M lung
HOP-62 NSCLC = test system: HOP-62 NSCLC
NCI-H460 lung = test system: NCI-H460 lung
NCI-H522 lung = test system: NCI-H522 lung
A549/ATCC NSCLC = test system: A549/ATCC NSCLC
COLO 205 colon = test system: COLO 205 colon
DU-145 prostate = test system: DU-145 prostate
K-562 leukemia = test system: K-562 leukemia
MALME-3M melanoma = test system: MALME-3M melanoma
MDA-MB-231 breast = test system: MDA-MB-231 breast
RXF 393 renal = test system: RXF 393 renal
SF-268 CNS = test system: SF-268 CNS
SF-295 CNS = test system: SF-295 CNS
SF-539 CNS = test system: SF-539 CNS
UACC-257 melanoma = test system: UACC-257 melanoma
HCT-15 colon = test system: HCT-15 colon
786-0 renal = test system: 786-0 renal
M14 melanoma = test system: M14 melanoma

SMILES | growth (NCI-H23 lung) | growth (NCI-H226 lung) | growth (NCI-H322M lung) | growth (HOP-62 NSCLC) | growth (NCI-H460 lung) | growth (NCI-H522 lung) | growth (A549/ATCC NSCLC) | growth (COLO 205 colon) [%] | growth (DU-145 prostate) [%] | growth (K-562 leukemia) | growth (MALME-3M melanoma) | growth (MDA-MB-231 breast) | growth (RXF 393 renal) | growth (SF-268 CNS) | growth (SF-295 CNS) | growth (SF-539 CNS) | growth (UACC-257 melanoma) | growth (HCT-15 colon) | growth (786-0 renal) | growth (M14 melanoma)
CCN(CC)CCOc1ccccc1-n1c(C)ccc1-c1ccccc1 | 102% | 92% | 80.1% | 106% | 44.2% | 101% | 88.2% | 70.3 | 103 | -48.1% (active) | 89% | 102% | 84.6% | 78.5% | 93% | 92.7% | 100% | 90.5% |  | 
Cn1cc(-c2csc(-c3cn(C)c4ncccc34)n2)c2cc(F)cnc21 | 70.5% | 94.4% | 112% | 99.1% | 84.1% | 22.2% | 73.6% |  |  |  | 80.7% | 62.6% | 82.4% | 95.4% | 69.5% | 101% | 84.1% | 61% | 91% | 62.8%
Cc1cc2cn3c4cccnc4[nH]c(=O)c3c2cc1C | 55.7% | 90.3% | 91.8% | 46.8% | 4.12% (active) | -75% (active) | 10.2% |  |  |  | 80.1% | 40.5% | 70.6% | 73.4% | 34.4% | 76.7% | 85.8% | -37.7% (active) | -14.5% (active) | 36.4%
CCC(C)CC(CC)NCCN1CCN(C(CC)CC(C)CC)C1=S (stereo unspecified) | 42.5% | 47% | 78.8% | 29.1% | 9.44% (active) | -12% (active) | 50.2% |  | 29.5 |  | -33.8% (active) | -12.4% (active) |  | 61.8% | 56.1% | 69.2% | 39.5% | 22.5% | 56.5% | -47.3% (active)
NC(N)=NC(N)=NCCCc1ccccc1 | 50.2% [100 µM] | 63.4% [100 µM] | 84.6% [100 µM] | 65.1% [100 µM] | 81.6% [100 µM] | 47.2% [100 µM] | 62.3% [100 µM] |  |  |  | 63.9% [100 µM] | 69% [100 µM] | 72.4% [100 µM] | 59.5% [100 µM] | 49.4% [100 µM] | 66.5% [100 µM] | 62.8% [100 µM] | 80.3% [100 µM] | 56.2% [100 µM] | 76.6% [100 µM]
CC[N+](C)(CC)CCCC(C)Nc1ccnc2cc(Cl)ccc12 (stereo unspecified) | 102% | 96.3% | 96.5% | 113% | 102% | 108% | 107% | 107 | 97.7 |  | 104% | 114% | 125% | 91.4% | 108% | 105% | 107% | 110% |  | 109%
Cc1nn(-c2ccccc2)c2nc3c(nc12)C(=O)CCC3 | 80.4% | 107% | 93.1% | 92.9% | 104% | 74% | 92.9% |  | 104 |  | 98% | 108% | 116% | 103% |  |  | 99.8% | 88.5% | 88.5% | 106%
O=C1Cc2cc(CCN3CCN(CCOCCO)CC3)c(Cl)cc2N1Cc1ccc(-c2ccccc2-c2nn[nH]n2)cc1 | 85.8% | 81.8% | 108% | 91.6% | 90% | 79.4% | 87.1% |  | 117 |  | 91.8% | 92.1% | 113% | 117% | 93.5% |  | 81.4% | 86.6% | 86.8% | 92.6%
N#CCCCCCn1c2ccccc2c2c3c(c4c5ccccc5[nH]c4c21)C(=O)N(O)C3=O | -5.54% (active) | 43.3% | 19.9% | 18.4% | -7.73% (active) | -53.9% (active) | 25% | 26.7 | 18.5 | 6.27% (active) | -34.6% (active) | 16.1% | -30.7% (active) | 11.3% | -17.2% (active) | -95.4% (active) | 20.5% | 15.9% |  | 11.9%
